Records with an inconclusive call do not appear. Entries that show only a call come without a potency. Calls of active or inactive are those of the source. Calls follow the shape of the dose curve; as a rule, active = well fitted inhibition curve with a large enough effect; inconclusive = small, poorly fitted or top-dose-only effect; inactive = flat fitted curve, though single readings scatter.
Also: nearly all actives have a fitted effect of over 65% in size.

Phospholipid hydroperoxide glutathione peroxidase GPX4 (Homo sapiens), sequence (P36969 whole entry, looked up): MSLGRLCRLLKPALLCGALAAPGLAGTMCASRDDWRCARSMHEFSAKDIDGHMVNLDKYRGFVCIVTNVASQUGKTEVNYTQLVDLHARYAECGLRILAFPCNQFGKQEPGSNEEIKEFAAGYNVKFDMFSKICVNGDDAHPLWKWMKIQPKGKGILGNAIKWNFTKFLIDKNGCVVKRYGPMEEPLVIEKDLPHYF

The target in one assay is Glutathione peroxidase 1 (Homo sapiens) (UniProt P07203). Nature of the assay: Primary qHTS Assay for Inhibitors of Recombinant Selenoprotein Glutathione Peroxidase 1 (GPX1) (AID 1845191). The note with it: recombinant GPX1, GR-coupled NADPH fluorescence, 15 min; series mostly up to 48.8 µM. In short, it runs like this: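 GPX1 10 nM, GR 100 nM, GSH 1 mM, NADPH 0.5 mM, CHP 0.5 mM (final). 30-min cpd preincubation, RT. Ex340/Em450 read t=0, t=15 min.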
Glutathione peroxidase 1 (Homo sapiens), sequence (P07203 whole entry, looked up): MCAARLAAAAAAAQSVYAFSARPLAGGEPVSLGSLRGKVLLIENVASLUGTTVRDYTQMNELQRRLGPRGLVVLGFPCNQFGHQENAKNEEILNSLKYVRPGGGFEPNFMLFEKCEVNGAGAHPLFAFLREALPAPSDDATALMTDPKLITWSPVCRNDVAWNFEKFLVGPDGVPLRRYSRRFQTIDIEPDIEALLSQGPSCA
(qHTS replaces the single test concentration by a dilution series.)
In the case of `CC(C)CCON=O`, the Potency entry was “inactive”. Still for that read-out and setting: with `CC[N+](C)(CC)CCOC(=O)C(O)(c1ccccc1)c1ccccc1` the entry was “inactive”; with `C=C(C)[C@H]1O[C@H]2CC[C@@]3(C)[C@@](O)(CC[C@H]4[C@@H]5OC(C)(C)[C@H]6C[C@@H]7C(=C)Cc8c(Cl)cc9[nH]c(c5c9c8[C@@]76O)[C@@]43C)[C@]23O[C@@H]3[C@H]1O`, “inactive”; with `C=CC[C@]1(O)CC[C@H]2[C@@H]3CCC4=CCCC[C@@H]4[C@H]3CC[C@@]21C`, “inactive”.

On to `CCCCNCC(O)c1ccc(O)cc1` (configuration not stated), for which the Potency result is “inactive”. On the same count and under the same terms, with `C[C@@H]([C@H](O)c1ccccc1)N(C)C` the entry was “inactive”; with `CC(N)Cc1ccc(O)cc1` (configuration not stated), “inactive”; with `CCC(=O)O[C@@](Cc1ccccc1)(c1ccccc1)[C@@H](C)CN(C)C`, “inactive”.

`C[C@]12CC[C@H]3[C@@H](CCC4=C(O)C(=O)CC[C@@H]43)[C@@H]1CC[C@@H]2OC(=O)CCC1CCCC1`: the Potency result was “inactive”. With `CC(C)CCC(=O)O[C@H]1CC[C@H]2[C@@H]3CCC4=CC(=O)CC[C@]4(C)[C@H]3CC[C@]12C`, the Potency result was “inactive”.

Regarding `CCC1(CC)C(=O)NC(=O)N(C)C1=O`, the Potency entry was “inactive”. Same read-out and setting: with `C=C(CO)C(=O)O[C@H]1C/C(C)=C/CC/C(CO)=C/[C@H]2OC(=O)C(=C)[C@H]12` the entry was “inactive”; with `C[N+]1(C)CCCCC1COC(=O)C(O)(c1ccccc1)c1ccccc1` (configuration not stated), “inactive”; with `CCOc1ccc2c3c1O[C@H]1[C@@H](O)C=C[C@H]4[C@@H](C2)N(C)CC[C@@]341`, “inactive”. On the same count and under the same terms, with `FC(F)OC(F)(F)C(F)Cl` (configuration not stated) the entry was “inactive”; with `NCC(O)c1cccc(O)c1` (configuration not stated), “inactive”; with `COc1ccc2c(c1O)-c1cccc3c1[C@@H](C2)N(C)CC3`, “inactive”. Same read-out and setting: with `CCNCC(O)c1cccc(O)c1` (configuration not stated) the entry was “inactive”. Take `COC1CC(=O)C23C(=O)NC(CC(C)C)C2C(C)=C(C)C(OO)C3/C=C(\C)CCC(O)C1O` (configuration not stated): the Potency result is “inactive”. Turning to `Ic1ccccc1CNC1C2CCN(CC2)C1C(c1ccccc1)c1ccccc1` (configuration not stated), the Potency result was “inactive”. On the same count and under the same terms, with `C[C@H](NC(=O)Cc1cc(F)cc(F)c1)C(=O)N[C@@H]1N=C(c2ccccc2)c2ccccc2N(C)C1=O` the entry was “inactive”. Same read-out and setting: with `O=C(C[C@@H]1NCCC[C@H]1O)Cn1cnc2cc(Br)c(Cl)cc2c1=O` the entry was “inactive”. The same measure, in the same setting: with `Cn1sc(Cl)cc1=O` the entry was “inactive”; with `CC1=C2C[C@H]3[C@@H](CC=C4C[C@@H](O)CC[C@@]43C)[C@@H]2CC[C@]12O[C@@H]1C[C@H](C)CN[C@H]1[C@H]2C`, “inactive”; with `O=[N+]([O-])C(Br)(CO)CO`, “inactive”. Turning to `CCC1(C)CC(=O)NC(=O)C1`, the Potency result is “inactive”. On the same count and under the same terms, with `CC(C)(O)[C@@H]1[C@H]2OC(=O)[C@@H]1[C@]1(O)C[C@H]3O[C@]34C(=O)O[C@H]2[C@]14C` the entry was “inactive”; with `CC(=O)O[C@H]1CC[C@H]2[C@@H]3CCC4=CC(=O)CCC4=C3C=C[C@]12C`, “inactive”; with `CCOC(=O)c1ccccc1C(=O)OCC`, “inactive”.

`COC([CH2][Hg])CNC(=O)c1ccccc1OCC(=O)O` (configuration not stated): the Potency entry was “inactive”. Still for that read-out and setting: with `CC[C@H]1CN2CC[C@H]1C[C@H]2[C@H](O)c1ccnc2ccc(OC)cc12` the entry was “inactive”. Same read-out and setting: with `CCN(CC)C(=O)N[C@H]1C[C@@H]2c3cccc4[nH]cc(c34)C[C@H]2N(C)C1` the entry was “inactive”; with `Cc1cccc(NC(=O)N[C@@H]2N=C(c3ccccc3)c3ccccc3N(C)C2=O)c1`, “inactive”; with `O=[N+]([O-])c1ccccc1`, “inactive”. For `NC(=O)c1cc(N2CC2)c([N+](=O)[O-])cc1[N+](=O)[O-]`, the Potency entry is “inactive”.

For `CC1C/C=C/C(O)C(O)CC/C=C/c2cc(O)cc(O)c2C(=O)O1` (configuration not stated), the Potency entry is “inactive”. Consider `O=C(NCNC(=O)NC1C(=O)NC(=O)N1CO)NC1C(=O)NC(=O)N1CO` (configuration not stated), for which the Potency entry was “inactive”.

The next assay concerns the target Phospholipid hydroperoxide glutathione peroxidase GPX4 (Homo sapiens) (UniProt P36969). Put plainly: Primary qHTS Assay for Inhibitors of Recombinant Selenoprotein Glutathione Peroxidase 4 (GPX4) (AID 1845192). Also: potency is read from the fitted curve at half-maximal effect. The note with it: recombinant GPX4, GR-coupled NADPH fluorescence, 15 min; series mostly up to 50 µM. In outline: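 qHTS, GR-coupled: GPX4 200 nM + cpd 30 min RT → GSH 1 mM, NADPH 0.5 mM, GR 100 nM → CHP 0.5 mM start; fluor 340/450 at t0 and t15 min; no-enzyme wells as control.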
For the compound `CC(C)CCON=O`, the Potency entry is “inactive”. On the same count and under the same terms, with `CC[N+](C)(CC)CCOC(=O)C(O)(c1ccccc1)c1ccccc1` the entry was “inactive”; with `C=C(C)[C@H]1O[C@H]2CC[C@@]3(C)[C@@](O)(CC[C@H]4[C@@H]5OC(C)(C)[C@H]6C[C@@H]7C(=C)Cc8c(Cl)cc9[nH]c(c5c9c8[C@@]76O)[C@@]43C)[C@]23O[C@@H]3[C@H]1O`, “inactive”; with `C=CC[C@]1(O)CC[C@H]2[C@@H]3CCC4=CCCC[C@@H]4[C@H]3CC[C@@]21C`, “inactive”. Same read-out and setting: with `CCCCNCC(O)c1ccc(O)cc1` (configuration not stated) the entry was “inactive”. On to `C[C@@H]([C@H](O)c1ccccc1)N(C)C`, for which the Potency entry is “inactive”. Same read-out and setting: with `CC(N)Cc1ccc(O)cc1` (configuration not stated) the entry was “inactive”; with `CCC(=O)O[C@@](Cc1ccccc1)(c1ccccc1)[C@@H](C)CN(C)C`, “inactive”. Still for that read-out and setting: with `C[C@]12CC[C@H]3[C@@H](CCC4=C(O)C(=O)CC[C@@H]43)[C@@H]1CC[C@@H]2OC(=O)CCC1CCCC1` the figure was 14.1 µM (active).

In the case of `CC(C)CCC(=O)O[C@H]1CC[C@H]2[C@@H]3CCC4=CC(=O)CC[C@]4(C)[C@H]3CC[C@]12C`, the Potency entry was “inactive”. The same measure, in the same setting: with `CCC1(CC)C(=O)NC(=O)N(C)C1=O` the entry was “inactive”; with `C=C(CO)C(=O)O[C@H]1C/C(C)=C/CC/C(CO)=C/[C@H]2OC(=O)C(=C)[C@H]12`, “inactive”; with `C[N+]1(C)CCCCC1COC(=O)C(O)(c1ccccc1)c1ccccc1` (configuration not stated), “inactive”. Still for that read-out and setting: with `CCOc1ccc2c3c1O[C@H]1[C@@H](O)C=C[C@H]4[C@@H](C2)N(C)CC[C@@]341` the entry was “inactive”. On the same count and under the same terms, with `FC(F)OC(F)(F)C(F)Cl` (configuration not stated) the entry was “inactive”; with `NCC(O)c1cccc(O)c1` (configuration not stated), “inactive”; with `COc1ccc2c(c1O)-c1cccc3c1[C@@H](C2)N(C)CC3`, “inactive”. Take `CCNCC(O)c1cccc(O)c1` (configuration not stated): the Potency result was “inactive”. Regarding `COC1CC(=O)C23C(=O)NC(CC(C)C)C2C(C)=C(C)C(OO)C3/C=C(\C)CCC(O)C1O` (configuration not stated), the Potency entry is “inactive”. Still for that read-out and setting: with `O=C1C2CC=CCC2C(=O)N1SC(Cl)(Cl)Cl` (configuration not stated) the figure was 14.1 µM (active); with `Ic1ccccc1CNC1C2CCN(CC2)C1C(c1ccccc1)c1ccccc1` (configuration not stated), “inactive”. On the same count and under the same terms, with `C[C@H](NC(=O)Cc1cc(F)cc(F)c1)C(=O)N[C@@H]1N=C(c2ccccc2)c2ccccc2N(C)C1=O` the entry was “inactive”; with `O=C(C[C@@H]1NCCC[C@H]1O)Cn1cnc2cc(Br)c(Cl)cc2c1=O`, 17.8 µM (active). Still for that read-out and setting: with `Cn1sc(Cl)cc1=O` the entry was “inactive”; with `CC1=C2C[C@H]3[C@@H](CC=C4C[C@@H](O)CC[C@@]43C)[C@@H]2CC[C@]12O[C@@H]1C[C@H](C)CN[C@H]1[C@H]2C`, “inactive”. On to `O=[N+]([O-])C(Br)(CO)CO`, for which the Potency result was “inactive”.

Take `CCC1(C)CC(=O)NC(=O)C1`: the Potency entry is “inactive”. On to `CC(C)(O)[C@@H]1[C@H]2OC(=O)[C@@H]1[C@]1(O)C[C@H]3O[C@]34C(=O)O[C@H]2[C@]14C`, for which the Potency entry is “inactive”. As for `CC(=O)O[C@H]1CC[C@H]2[C@@H]3CCC4=CC(=O)CCC4=C3C=C[C@]12C`, the Potency is 22.4 µM (active). The same measure, in the same setting: with `CCOC(=O)c1ccccc1C(=O)OCC` the entry was “inactive”; with `CC[C@H](C)[C@H]1O[C@]2(C=C[C@@H]1C)C[C@@H]1C[C@@H](C/C=C(\C)[C@@H](O[C@H]3C[C@H](OC)[C@@H](O[C@H]4C[C@H](OC)[C@@H](O)[C@H](C)O4)[C@H](C)O3)[C@@H](C)/C=C/C=C3\CO[C@@H]4[C@H](O)C(C)=C[C@@H](C(=O)O1)[C@]34O)O2`, 5.01 µM (active); with `COC([CH2][Hg])CNC(=O)c1ccccc1OCC(=O)O` (configuration not stated), “inactive”. Still for that read-out and setting: with `CC[C@H]1CN2CC[C@H]1C[C@H]2[C@H](O)c1ccnc2ccc(OC)cc12` the entry was “inactive”; with `CCN(CC)C(=O)N[C@H]1C[C@@H]2c3cccc4[nH]cc(c34)C[C@H]2N(C)C1`, “inactive”; with `Cc1ccccc1-n1c(CF)nc2ccc(N)cc2c1=O`, 17.8 µM (active). On the same count and under the same terms, with `Cc1cccc(NC(=O)N[C@@H]2N=C(c3ccccc3)c3ccccc3N(C)C2=O)c1` the entry was “inactive”; with `O=[N+]([O-])c1ccccc1`, “inactive”. As to `NC(=O)c1cc(N2CC2)c([N+](=O)[O-])cc1[N+](=O)[O-]`, the Potency result was “inactive”. On the same count and under the same terms, with `CC1C/C=C/C(O)C(O)CC/C=C/c2cc(O)cc(O)c2C(=O)O1` (configuration not stated) the entry was “inactive”. On the same count and under the same terms, with `O=C(NCNC(=O)NC1C(=O)NC(=O)N1CO)NC1C(=O)NC(=O)N1CO` (configuration not stated) the entry was “inactive”.

The record behind these values is PubChem BioAssay (NCATS).
